Rows were chosen to be rich in hits. Some 2.5% of all compounds tested hit in one or more screens of this group.
c-Myc SMM: binders of human c-Myc, primary screen, biochemical, small molecule microarray, anti-His fluorescence | AID 624141, 2012 | His-c-Myc binding | actives 1.5% (n = 17,000) | calls only | Myc proto-oncogene protein (Homo sapiens), P01106;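 active means spot fluorescence over background with P-value below 7% in all four replicate spots, showing protein binding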;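 further: score is binary with 100 for all four spots passing and 0 otherwise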
STAT3 binder: STAT3 binders, primary screen, biochemical, small molecule microarray, single point, set 2. Signal transducer and activator of transcription 3 (Homo sapiens), P40763. His-STAT3 binding, anti-His fluorescence. calls only. actives 0.2% (n = 17,000). AID 624138, 2012;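 active means compounds whose four printed spots each show fluorescence over background unusually high for their array block, chance value under 7%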
p53 mut binder: binders of human mutant p53, primary screen, biochemical, small molecule microarray, anti-GST fluorescence; mutant tumor protein p53 (GST-tagged), Homo sapiens; small molecule microarray binding; calls only; actives 0.4% (n = 17,000);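 active means compounds whose four printed spots each glow above background more than chance allows, each with a p-value under 7%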
NFkB SMM: binders of NF-kB p50 subunit, primary screen, biochemical, small molecule microarray, anti-His fluorescence. actives 1.3% (n = 17,000). anti-His fluorescence binding. calls only. Nuclear factor NF-kappa-B p105 subunit (Homo sapiens), P19838;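 active means spot fluorescence over background significantly raised, with a chance value under 7% in all four replicate spots of the compound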;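 further: probe protein is his-tagged human p50 processed subunit at 1 µg/ml; raw spot fluorescence signals with no normalization applied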
Target sequence (P19838 1-433 limits assumed): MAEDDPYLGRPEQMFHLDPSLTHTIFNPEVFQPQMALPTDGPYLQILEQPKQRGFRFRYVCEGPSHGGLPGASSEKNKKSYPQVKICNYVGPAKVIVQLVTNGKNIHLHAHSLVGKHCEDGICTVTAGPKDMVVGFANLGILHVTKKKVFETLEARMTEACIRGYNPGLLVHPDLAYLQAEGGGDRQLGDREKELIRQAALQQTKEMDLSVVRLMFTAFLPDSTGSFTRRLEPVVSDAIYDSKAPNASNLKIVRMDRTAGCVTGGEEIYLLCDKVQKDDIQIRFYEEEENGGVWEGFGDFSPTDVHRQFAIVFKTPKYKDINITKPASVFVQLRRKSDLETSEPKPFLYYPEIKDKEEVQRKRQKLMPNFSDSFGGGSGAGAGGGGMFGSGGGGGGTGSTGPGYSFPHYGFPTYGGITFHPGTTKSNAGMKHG
* = called active by the depositor; i = inactive; + = active, no number.

SMILES	c-Myc SMM	STAT3 binder	p53 mut binder	NFkB SMM
O=C(O)CCNC(=O)c1cncc(Br)c1	+	i	i	i
CCCN(C)C[C@H]1OCCCC[C@@H](C)Oc2ccc(NS(=O)(=O)c3ccc(Cl)cc3)cc2C(=O)N([C@@H](C)CO)C[C@H]1C	i	i	i	i
CN(CCCC(=O)O)c1nc(-c2ccc(F)cc2)cs1	i	i	i	i
C[C@@H]1CCCCO[C@H](CN(C)C(=O)c2ccccc2)[C@H](C)CN([C@@H](C)CO)C(=O)c2cc(NC(=O)Nc3ccc(F)cc3)ccc2O1	i	i	i	+
C[C@H](CO)N1C[C@H](C)[C@H](CN(C)C)OCCCC[C@H](C)Oc2ccc(NC(=O)Nc3cccc4ccccc34)cc2C1=O	i	i	i	i
CC1(C)CC[C@]2(C(=O)O)CC[C@]3(C)C(=CCC4[C@@]5(C)CC[C@H](O[C@@H]6O[C@H](C(=O)O)[C@@H](O[C@@H]7OC[C@@H](O)[C@H](O)[C@H]7O)[C@H](O)[C@H]6O)C(C)(C)C5CC[C@]43C)C2C1 (some centres not stated)	+	i	i	+
COc1cccc2cc(-c3nnc(SCC(=O)N4c5ccccc5Sc5ccccc54)n3C)oc12	i	i	i	i
O=C(O)CCN1C(=O)c2cccc3c([N+](=O)[O-])ccc(c23)C1=O	+	i	i	i
CCCN(CCC)CC1CCCCN1CCNC(=O)N1c2ccccc2C(=O)Nc2cccnc21 (configuration not stated)	i	i	+	i
C[C@@H]1CCCCO[C@@H](CN(C)C(=O)Nc2cccc3ccccc23)[C@H](C)CN([C@H](C)CO)C(=O)c2cc(NC(=O)c3ccncc3)ccc2O1	+	i	i	+
COc1ccccc1-c1nnc(SCC(=O)Nc2ccccc2-c2ccccc2)n1C	i	i	i	i
C[C@H]1CN([C@@H](C)CO)C(=O)c2cccc(NC(=O)NC3CCCCC3)c2O[C@H]1CN(C)C(=O)Nc1ccc(C(F)(F)F)cc1	i	i	i	i
Cc1cc(-n2nc3ccccc3n2)c2oc(SCc3nnc(-c4ccccc4)o3)nc2c1	i	i	i	i
CC1(C)CC[C@]2(C(=O)O)CC[C@]3(C)C(=CCC4[C@@]5(C)CC[C@H](O[C@@H]6O[C@H](CO)[C@@H](O)[C@H](O)[C@H]6O)[C@@](C)(CO)C5CC[C@]43C)[C@@H]2C1 (some centres not stated)	i	i	i	i
C[C@@H]1CCCCO[C@H](CN(C)C(=O)c2ccccc2)[C@@H](C)CN([C@H](C)CO)C(=O)c2cc(NC(=O)Nc3ccc4c(c3)OCO4)ccc2O1	i	i	i	i
C[C@@H]1CN([C@@H](C)CO)C(=O)c2cc(NC(=O)c3ccncc3)ccc2O[C@@H](C)CCCCO[C@H]1CN(C)C(=O)CCC(F)(F)F	i	i	i	i
C[C@H]1CCCCO[C@@H](CN(C)C(=O)C2CCCCC2)[C@@H](C)CN([C@@H](C)CO)C(=O)c2cc(NC(=O)Nc3ccccc3)ccc2O1	+	i	i	+
COc1ccc(NC(=O)C(=O)NCC(=O)Nc2ccc(C)cc2)cc1	i	i	i	i
C[C@@H]1CN([C@@H](C)CO)C(=O)c2cccc(NC(=O)C3CCOCC3)c2O[C@H]1CN(C)Cc1ccc(Cl)c(Cl)c1	+	i	i	i
COc1cc2c(cc1OC)CN(C(=O)[C@@H]1[C@H]3C(=O)O[C@H](c4ccccc4)[C@H](c4ccccc4)N3[C@H](c3ccc(OCCO)cc3)[C@@]13C(=O)Nc1ccc(C#CC4(O)CCCCCC4)cc13)CC2	i	i	i	+
C/C=C(\C)C(=O)O[C@@H]1[C@@H](OC(C)=O)C2[C@@]3(C)CC[C@H](OC4CC(OC)C(OC5CC(OC)C(OC6CC(OC)C(OC7OC(C)C(OC8OC(CO)C(O)C(O)C8O)C(OC)C7O)C(C)O6)C(C)O5)C(C)O4)CC3=CC[C@@]2(O)[C@@]2(O)CC[C@H](C(C)=O)[C@@]12C (some centres not stated)	+	i	i	+
CC1OC(OCC2OC(OCC3(C)C(O)CCC4(C)C3CCC3(C)C4CCC4C5=CC(C)(C)CCC5(C(=O)O)CCC43C)C(O)C(O)C2O)C(O)C(O)C1O (configuration not stated)	+	i	i	+
COc1cc(NC(=O)CCN2C(=O)c3ccccc3C2=O)cc(OC)c1	i	i	i	i
C[C@@H]1CCCCO[C@@H](CN(C)Cc2ccc(C(=O)O)cc2)[C@H](C)CN([C@H](C)CO)C(=O)c2cc(NC(=O)Nc3ccc(C(F)(F)F)cc3)ccc2O1	i	i	i	+
Cc1ccc(S(=O)(=O)NC(Cc2c[nH]c3ccccc23)C(=O)O)cc1 (configuration not stated)	i	i	i	i
SMILES	c-Myc SMM	STAT3 binder	p53 mut binder	NFkB SMM
COc1ccccc1CC(CC(=O)O)C(=O)O (configuration not stated)	+	i	i	+
Cc1c(CC(=O)O)c(=O)oc2cc(OCC(=O)O)ccc12	+	i	i	i
O=C(CSc1nnnn1C1CCCCC1)Nc1ccccc1[N+](=O)[O-]	i	i	i	i
C[C@H](CO)N1C[C@H](C)[C@@H](CN(C)Cc2ccc(Cl)c(Cl)c2)Oc2c(NC(=O)C3CCOCC3)cccc2C1=O	i	i	i	i
COc1ccc(S(=O)(=O)NCCc2ccc(OC)c(OC)c2)cc1C	i	i	i	i
NC(=O)NCC#Cc1ccc2c(c1)[C@]1(C(=O)N2)[C@H](C(=O)N2CCCCCCC2)[C@H]2C(=O)O[C@H](c3ccccc3)[C@H](c3ccccc3)N2[C@@H]1c1ccc(O)cc1	+	i	+	i
CN(C)CCCNc1oc(-c2ccccc2F)nc1C#N	+	i	i	i
COC(Cc1nc2ccccc2s1)C(=O)O (configuration not stated)	+	i	i	i
Cc1cc(C)n(CC(O)Cn2ccc3ccccc32)n1 (configuration not stated)	+	i	i	+
COc1ccc(C(=O)CSc2nc3ccccc3c(=O)[nH]2)cc1OC	i	i	i	i
C=C1CCC2(C(=O)OC3OC(CO)C(O)C(O)C3OC3OCC(O)C(O)C3O)CCC3(C)C(=CCC4C5(C)CCC(OC6OC(CO)C(O)C(O)C6O)C(C)(CO)C5CCC43C)C2C1 (configuration not stated)	i	i	i	i
C[C@@H]1CN([C@@H](C)CO)C(=O)c2cc(NC(=O)c3ccccc3)ccc2O[C@@H](C)CCCCO[C@H]1CN(C)CC1CCCCC1	+	i	i	i
COc1ccc(S(=O)(=O)N(C)CCc2ccccn2)cc1	+	+	i	+
CC(=O)n1cc([C@H]2C=C(C(=O)N3CCN(C)CC3)O[C@@H](OCc3ccc(CO)cc3)C2)c2ccccc21	i	i	i	i
C=CCOC(=O)[C@@H]1[C@H]2C(=O)O[C@H](c3ccccc3)[C@H](c3ccccc3)N2[C@H](c2ccc(OCCOC(=O)[C@@H]3C[C@@H]4C(=O)N[C@@H](Cc5ccccc5)C(=O)N4[C@@H]3c3cccc(OCCO)c3)cc2)[C@@]12C(=O)Nc1ccc(I)cc12	i	i	i	+
CC(=O)N1Cc2ccccc2C[C@@]2(N=C(c3ccc(OCCCO)cc3)O[C@H]2c2ccccc2)C1=O	i	i	i	i
